Here are results for 15 compounds from PubChem BioAssay (NCATS).

Results filed as inconclusive are left out. The source made the active and inactive calls. The call rests on the fitted dose curve; in most records, active means well fitted activation curve with a large enough effect; inconclusive means small, poorly fitted or top-dose-only effect; inactive means no such curve, though single readings can be large or run the other way.

D(1A) dopamine receptor (Homo sapiens), sequence (P21728 whole entry, looked up): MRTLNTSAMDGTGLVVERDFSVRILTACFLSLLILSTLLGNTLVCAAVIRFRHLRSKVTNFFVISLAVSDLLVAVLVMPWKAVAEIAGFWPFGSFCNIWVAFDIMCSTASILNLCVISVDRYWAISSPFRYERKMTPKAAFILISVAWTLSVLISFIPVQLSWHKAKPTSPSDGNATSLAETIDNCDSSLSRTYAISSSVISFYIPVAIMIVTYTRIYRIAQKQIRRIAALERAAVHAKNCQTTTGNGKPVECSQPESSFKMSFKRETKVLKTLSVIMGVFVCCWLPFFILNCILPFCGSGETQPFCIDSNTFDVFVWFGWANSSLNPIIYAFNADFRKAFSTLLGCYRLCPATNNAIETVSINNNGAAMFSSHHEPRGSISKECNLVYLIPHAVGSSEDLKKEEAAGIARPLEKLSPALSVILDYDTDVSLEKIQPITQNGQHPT

This experiment has as its target D(1A) dopamine receptor (Homo sapiens) (UniProt P21728). Description: HTS Assay for Allosteric Agonists of the Human D1 Dopamine Receptor: Primary Screen for Potentiators (AID 488982). The settings on record: HEK293 T-REx D1 inducible cells, calcium flux, kinetic fluorescence; series mostly up to 8.37 µM. From the text:
Dopamine receptors (DARs) are involved in the etiology and/or therapy of a number of neuropsychiatric and endocrine disorders. For instance, all receptor-based antiparkinsonian drugs work via stimulating the […] DAR subtype whereas all FDA-approved antipsychotic agents are antagonists of this receptor. […] There are three different types of allosteric modulators that we are seeking, two of which will stimulate or augment receptor signaling, allosteric agonists and potentiators, while the third, allosteric antagonists, will attenuate receptor signaling. The present primary screening assay measures compound agonism by tracking calcium flux in a […], inducible Hek293 Trex D1 cell line.
Freshly passaged cells are plated in 1536 well black, clear bottom plates at a density of 4000 cells/well in 3 ul of complete media containing 1x tetracycline inducer. After an overnight incubation at 30 C in 5% CO2, cells are loaded with 2 ul of the no wash Calcium Assay Kit (ABD Bioquest) and incubated at room temperature for 30 to 90 minutes. A 10 cycle (1 second/cycle) baseline measurement is taken and then the FDSS online 1536 pintool delivers 23 nl of compound library (as well as dopamine controls) to the plate. The plate is measured for kinetically at 1 cycle/sec for 180 seconds and is considered to be the agonist portion of the assay (eg, compounds which activate a positive calcium response during this portion are flagged as potential agonists). Following the 180 second read, 1 ul of an EC20 of dopamine is delivered by an onboard pipette head. Measurements are taken kinetically for an additional 180 seconds.
Background: A change in cytosolic calcium serves as a functional read-out for many receptors and channels.
With `Cn1cnc2c(NCc3ccccc3)nc(NCCO)nc21`, the result was inactive.

Take `Cc1nn(-c2ccccc2)c(C)c1/C=N/N1CCN(Cc2ccccc2)CC1`: the outcome was inactive.

For the compound `C[N+](C)(C)CCO`, the outcome was inactive.

`Nc1ncnc2n[nH]c(Nc3ccc(F)cc3)c12`: the result was inactive.

In the case of `Brc1ccc([C@H]2CN3CCSC3=N2)cc1`, the outcome was inactive.

As for `CN(C)c1cc2c(Nc3ccc4c(cnn4Cc4ccccc4)c3)ncnc2cn1`, the result was inactive.

Turning to `CC(C)N(CCC(=O)c1ccc2ccccc2c1)Cc1ccccc1`, the result was inactive.

For `NC(N)=NCCCCN=C(N)N`, the outcome was inactive.

Consider `CCN(CC)CCNC(=O)c1ccc(NS(C)(=O)=O)cc1`, for which the outcome was inactive.

As for `COc1cccc2c1[C@@H]1CN(CCCCn3c(=O)[nH]c4c(sc5ncc(-c6ccccc6)nc54)c3=O)C[C@@H]1CO2`, the result was inactive.

With `O=C1NC(c2cccc([N+](=O)[O-])c2)=CCN1c1ccccc1O`, the outcome was inactive.

Consider `N[C@@H](Cn1ccc(=O)c(O)c1)C(=O)O`, for which the result was inactive.

Turning to `COC(=O)C1=CO[C@@H](O)[C@@H]2C(CO)=CC[C@H]12`, the outcome was inactive.

`O=C1NC(=O)/C(=C/c2ccc3c(c2)OC(F)(F)O3)S1`: the outcome was inactive.

Take `COc1ccccc1N1CCN(CCN2C(=O)CC3(CCCC3)CC2=O)CC1`: the result was inactive.
